Where “and” joins values, the source holds several entries; their conditions need not be identical. Identical values can stand only once. Inconclusive results are not listed. Calls of active or inactive are those of the source. Calls come from the whole dose curve; as a rule, active = well fitted inhibition curve with a large enough effect; inconclusive = small, poorly fitted or top-dose-only effect; inactive = flat fitted curve, though single readings scatter.
% is set by controls: 0 for no effect and ±100 for the full control effect.

One assay is described as follows: Drug repurposing screens with cells derived from glioblastoma tumor samples (AID 1345199). Note: nearly all actives have a fitted effect of over 40% in size. Conditions: GBM patient neurospheres viability, ATP luminescence, 48 h; at 20 µM (top of the series); tumour line C. The essentials: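 Primary testing used CD133+ neurospheres from four GBM patients, seven concentrations, 48 h exposure and ATP-based viability; confirmation added three slower-growing patient lines.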
As for `Nc1ccc(S(=O)(=O)NC(=O)c2ccccc2)cc1`, the activity, negative = cell killing is -23.5% (inactive).

For the molecule `C[C@@H]1CC[C@@]2(OC1)O[C@H]1C[C@H]3[C@@H]4CC[C@H]5C[C@@H](O)CC[C@]5(C)[C@H]4CC(=O)[C@]3(C)[C@H]1[C@@H]2C`, the activity, negative = cell killing was -26.8% (inactive).

For `CNCCCC1c2ccccc2C=Cc2ccccc21`, the activity, negative = cell killing was 3.37% (inactive).

For the molecule `CC(=O)c1ccc2c(c1)N(CCCN(C)C)c1ccccc1S2`, the activity, negative = cell killing is -20.2% (inactive).

On to `C[C@H](N)[C@H](O)c1cccc(O)c1`, for which the activity, negative = cell killing was -4.02% (inactive).

Still in this assay, the particulars now being: GBM patient neurospheres viability, ATP luminescence, 48 h; at 21.2 µM (top of the series); tumour line B.
`Nc1ccc(S(=O)(=O)NC(=O)c2ccccc2)cc1`: the activity, negative = cell killing was -10.1% (inactive).

In the case of `C[C@@H]1CC[C@@]2(OC1)O[C@H]1C[C@H]3[C@@H]4CC[C@H]5C[C@@H](O)CC[C@]5(C)[C@H]4CC(=O)[C@]3(C)[C@H]1[C@@H]2C`, the activity, negative = cell killing is -15.7% (inactive).

In the case of `CC(=O)c1ccc2c(c1)N(CCCN(C)C)c1ccccc1S2`, the activity, negative = cell killing is -19.6% (inactive).

With `C[C@H](N)[C@H](O)c1cccc(O)c1`, the activity, negative = cell killing was -13% (inactive).

The same assay, now with this note: GBM patient neurospheres viability, ATP luminescence, 48 h; at 21.2 µM (top of the series); tumour line D.
Take `Nc1ccc(S(=O)(=O)NC(=O)c2ccccc2)cc1`: the activity, negative = cell killing was -27.1% (inactive).

Regarding `C[C@@H]1CC[C@@]2(OC1)O[C@H]1C[C@H]3[C@@H]4CC[C@H]5C[C@@H](O)CC[C@]5(C)[C@H]4CC(=O)[C@]3(C)[C@H]1[C@@H]2C`, the activity, negative = cell killing was -22.8% (inactive).

In the case of `C[C@H](N)[C@H](O)c1cccc(O)c1`, the activity, negative = cell killing is -3.31% (inactive).

Staying with this assay, now noted: GBM patient neurospheres viability, ATP luminescence, 48 h; at 45.9 µM (top of the series); tumour line B.
As for `NC(=O)NC(=O)Cc1ccccc1`, the activity, negative = cell killing was 5.96% (inactive).

With `NC(=O)NNc1ccccc1`, the activity, negative = cell killing is -9.66% (inactive) and -3.84% (inactive).

For the molecule `N[C@H](C(=O)O)c1ccc(O)cc1`, the activity, negative = cell killing is -10.5% (inactive).

For the molecule `NC(=O)c1ncn([C@@H]2O[C@H](CO)[C@@H](O)[C@H]2O)n1`, the activity, negative = cell killing was -11% (inactive).

As for `N[C@H]1C(O)O[C@H](CO)[C@@H](O)[C@@H]1O` (stereo not given in full), the activity, negative = cell killing is -5.64% (inactive).

As to `O=S(=O)(O)NC1CCCCC1`, the activity, negative = cell killing is -10.5% (inactive).

On to `OC[C@H]1O[C@@H](O[C@@H]2[C@@H](CO)O[C@](O)(CO)[C@H]2O)[C@H](O)[C@@H](O)[C@H]1O`, for which the activity, negative = cell killing is -1.82% (inactive).

In the case of `CN(C)CCCO[C@@H]1[C@H]2OC(C)(C)O[C@H]2O[C@@H]1C(O)CO` (stereo not given in full), the activity, negative = cell killing is -1.76% (inactive).

On to `CC1=C(CC(=O)O)c2cc(F)ccc2/C1=C\c1ccc(S(C)=O)cc1` (stereo not given), for which the activity, negative = cell killing was -9.8% (inactive).

On to `COCCOC(=O)C1=C(C)NC(C)=C(C(=O)OC/C=C/c2ccccc2)C1c1cccc([N+](=O)[O-])c1` (stereo not given), for which the activity, negative = cell killing is 2.48% (inactive).

With `O=S(=O)(O)c1cc(I)c(O)c2ncccc12`, the activity, negative = cell killing was -21.6% (inactive).

For `CN1[C@@H]2CC(OC(=O)[C@H](CO)c3ccccc3)C[C@H]1[C@@H]1O[C@@H]12` (stereo not given in full), the activity, negative = cell killing is -8.37% (inactive) and 0.366% (inactive).

Turning to `CC1(C)OC(=O)NC1=O`, the activity, negative = cell killing is -11.2% (inactive).

`CCCCCCCCCCCCCCCCCCOCC(O)CO` (stereo not given): the activity, negative = cell killing was 0.27% (inactive).

For `CC(=O)CCC(=O)O`, the activity, negative = cell killing was -11.2% (inactive).

Turning to `C=CCn1c(=O)n([C@@H]2O[C@H](CO)[C@@H](O)[C@H]2O)c2nc(N)[nH]c(=O)c21`, the activity, negative = cell killing is -4.36% (inactive).

As to `CC1(C)CO[C@@H](CC(=O)O)CN1`, the activity, negative = cell killing is -8.88% (inactive).

As to `CC(=O)Oc1c(C)c(C)c2c(c1C)CC[C@@](C)(CCC[C@H](C)CCC[C@H](C)CCCC(C)C)O2`, the activity, negative = cell killing is -3.11% (inactive) and -14.8% (inactive) and -20.3% (inactive).

Regarding `CC(=O)NC(Cc1ccccc1)C(=O)O` (stereo not given), the activity, negative = cell killing was -12.3% (inactive).

For the molecule `CC(=O)OCC(=O)[C@@]1(O)CC[C@H]2[C@@H]3CCC4=CC(=O)CC[C@]4(C)[C@H]3C(=O)C[C@@]21C`, the activity, negative = cell killing is -22% (inactive).

The same assay, now with this note: GBM patient neurospheres viability, ATP luminescence, 48 h; at 45.9 µM (top of the series); tumour line D.
For the molecule `NC(=O)NC(=O)Cc1ccccc1`, the activity, negative = cell killing was 3.38% (inactive).

Turning to `NC(=O)NNc1ccccc1`, the activity, negative = cell killing was -10.5% (inactive) and 5.37% (inactive).

As for `N[C@H](C(=O)O)c1ccc(O)cc1`, the activity, negative = cell killing was -7.17% (inactive).

On to `NC(=O)c1ncn([C@@H]2O[C@H](CO)[C@@H](O)[C@H]2O)n1`, for which the activity, negative = cell killing was -8.98% (inactive).

Turning to `N[C@H]1C(O)O[C@H](CO)[C@@H](O)[C@@H]1O` (stereo not given in full), the activity, negative = cell killing is 4.44% (inactive).

For the molecule `O=S(=O)(O)NC1CCCCC1`, the activity, negative = cell killing was -5.78% (inactive).

With `OC[C@H]1O[C@@H](O[C@@H]2[C@@H](CO)O[C@](O)(CO)[C@H]2O)[C@H](O)[C@@H](O)[C@H]1O`, the activity, negative = cell killing is 8.93% (inactive).

`CN(C)CCCO[C@@H]1[C@H]2OC(C)(C)O[C@H]2O[C@@H]1C(O)CO` (stereo not given in full): the activity, negative = cell killing was -18.3% (inactive).

As for `CC1=C(CC(=O)O)c2cc(F)ccc2/C1=C\c1ccc(S(C)=O)cc1` (stereo not given), the activity, negative = cell killing is -10.1% (inactive).

`O=S(=O)(O)c1cc(I)c(O)c2ncccc12`: the activity, negative = cell killing is -2.75% (inactive).

Regarding `CN1[C@@H]2CC(OC(=O)[C@H](CO)c3ccccc3)C[C@H]1[C@@H]1O[C@@H]12` (stereo not given in full), the activity, negative = cell killing was -25.9% (inactive) and -16.8% (inactive).

On to `CC1(C)OC(=O)NC1=O`, for which the activity, negative = cell killing is -10.8% (inactive).

Regarding `CCCCCCCCCCCCCCCCCCOCC(O)CO` (stereo not given), the activity, negative = cell killing is 9.38% (inactive).

Regarding `CC(=O)CCC(=O)O`, the activity, negative = cell killing is -13.2% (inactive).

In the case of `C=CCn1c(=O)n([C@@H]2O[C@H](CO)[C@@H](O)[C@H]2O)c2nc(N)[nH]c(=O)c21`, the activity, negative = cell killing was 2.91% (inactive).

In the case of `CC1(C)CO[C@@H](CC(=O)O)CN1`, the activity, negative = cell killing was -5.5% (inactive).

Regarding `CC(=O)Oc1c(C)c(C)c2c(c1C)CC[C@@](C)(CCC[C@H](C)CCC[C@H](C)CCCC(C)C)O2`, the activity, negative = cell killing was -2.72% (inactive) and -19.7% (inactive) and -14.1% (inactive).

For the molecule `CC(=O)NC(Cc1ccccc1)C(=O)O` (stereo not given), the activity, negative = cell killing is -6.53% (inactive).

Source of the values: PubChem BioAssay (NCATS).
